The record followed here is PubChem BioAssay.

The test system of assay [1] is Wnt5a (protein binding on small-molecule microarray). The experiment in a line: Wnt5a binders on small-molecule microarray, primary screen, biophysical, 635/667 nm fluorescence (AID 1142).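 Further: fluorescence read at 667 nm with signal to noise per printed feature.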 The conditions noted are these: 635 nm fluorescence, higher = more signal.
A short description of assay [2]: cell viability in Huh7 cells, primary screen, cytotoxicity control for HCV replication inhibitor project, CellTiter-Glo luminescence, basal, 48 h (AID 1143).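 Further: Huh7 hepatoma cells carrying a hepatitis C replication reporter with no stimulus; test concentration not given here.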 The note with it: Huh7 HCV replicon, higher = more signal, called active from +8 up or from −8 down.
Assay [3] is described as follows: P. aeruginosa biofilm formation inhibitors, primary screen, PAO1 strain, BacTiter-Glo luminescence, LB-PBS (AID 1144). The conditions noted are these: 12 h, higher = more signal.
A short description of assay [4]: CREB reporter modulators without forskolin, primary screen, cell-based, PC12, CRE-LacZ reporter, unstimulated (AID 1145). The note with it: no forskolin, luminescence, 4.5 h, higher = more signal, called active from +8 up or from −8 down.
Assay [5] in a line: CREB reporter modulators under forskolin, primary screen, cell-based, PC12, CRE-LacZ reporter, forskolin-stimulated (AID 1146).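 Further: PC12 cells with 6xCRE LacZ reporter stimulated by forskolin 10 µM; beta-galactosidase reporter signal reflecting CREB driven transcription.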 The conditions noted are these: luminescence, 4.5 h, higher = more signal, called active from +8 up or from −8 down.
Assay [6] addresses Streptavidin (Streptomyces avidinii) (UniProt P22629). The experiment in a line: streptavidin binders on small-molecule microarray, primary screen, artefact control for SMM compound annotation, biophysical, 635/667 nm fluorescence (AID 1147).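 Further: signal reflects streptavidin binding to arrayed compounds as a control protein.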 The note with it: streptavidin binding, higher = more signal.
Assay [7] can be described thus: small-molecule binders of probe aInhba, primary screen, biochemical, small-molecule microarray, 635/667 nm fluorescence (AID 1148).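 Further: score merges 667nm spot fluorescence with signal-to-noise for antibody binding to printed compounds.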 The conditions noted are these: higher = more signal.
Assay [8] deals with Torsin-1A (Homo sapiens) (UniProt O14656). Put plainly: torsin A binders from cell lysate, primary screen, small-molecule microarray, wild-type, 635/667 nm (AID 1149). The conditions noted are these: COS7 hTOR1A-WT lysate, 635 nm fluorescence, higher = more signal.
Torsin-1A (Homo sapiens), sequence (O14656 whole entry, looked up): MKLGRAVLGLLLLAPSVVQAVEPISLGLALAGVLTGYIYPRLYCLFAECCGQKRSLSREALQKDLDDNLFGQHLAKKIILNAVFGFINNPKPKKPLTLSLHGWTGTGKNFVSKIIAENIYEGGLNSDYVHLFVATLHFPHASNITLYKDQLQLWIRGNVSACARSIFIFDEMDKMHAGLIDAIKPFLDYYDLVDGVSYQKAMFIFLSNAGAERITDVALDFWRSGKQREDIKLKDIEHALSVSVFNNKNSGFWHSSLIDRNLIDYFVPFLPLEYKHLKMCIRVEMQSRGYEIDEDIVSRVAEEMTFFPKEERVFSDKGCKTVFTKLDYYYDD
The target is the same in assay [9]. Put plainly: small-molecule binders of mutant TOR1A in lysate, primary screen, cell lysate, small-molecule microarray, COS7 lysate, 635/667 nm fluorescence (AID 1150).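 Further: score pools 667 nm emission and signal to noise measuring lysate protein binding.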 The note with it: COS7 hTOR1A mutant lysate, 635 nm fluorescence, higher = more signal.
For assay [10], the system named is Sonic hedgehog protein (Shh). Put plainly: small-molecule binders of Shh protein, primary screen, biochemical, small-molecule microarray, 635/667 nm fluorescence (AID 1151).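 Further: Shh protein binding to compounds spotted on small-molecule microarray slides; score combines spot fluorescence intensity with signal-to-noise across triplicate slides.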 The conditions noted are these: small-molecule microarray binding, 635 nm fluorescence; higher = more signal.

The source made the active and inactive calls. Unless noted, how the calls were made is not given here.

Streptavidin (Streptomyces avidinii), sequence (P22629 whole entry, looked up): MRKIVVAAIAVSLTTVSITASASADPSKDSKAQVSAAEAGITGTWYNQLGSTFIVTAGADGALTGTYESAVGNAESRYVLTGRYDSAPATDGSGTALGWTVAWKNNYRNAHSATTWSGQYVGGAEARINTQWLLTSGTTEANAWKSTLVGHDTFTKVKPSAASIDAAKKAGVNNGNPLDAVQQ

For `CN1C(=O)C2C=CC(C(O)C#Cc3ccccc3)N(N3CCCCC3)C2C1=O` (stereo not given), the composite z-score in assay [1] came to 1.11; in assay [6] it was 0.762; in assay [7] it was 1.1; with Torsin-1A (Homo sapiens) [8] it was 1.27; with Torsin-1A (Homo sapiens) [9], 1.79; in [10], 0.841. Besides, the z-score in assay [2] is 0.913 (inactive); in assay [3], -0.686 (inactive); in assay [4] it was 0.236 (inactive); in [5] it was -0.516 (inactive).
On to `CC(=O)NCCCC[C@@H]1NC(=O)[C@@H]2C[C@H](C(=O)NCCCCCNC(=O)CS)[C@H](c3cccc(OCCO)c3)N2C1=O`, for which the composite z-score is -0.149 in assay [1]; -0.526 in [6]; -0.101 in [7]; 0.653 with Torsin-1A (Homo sapiens) [8]; 0.541 in the assay with Torsin-1A (Homo sapiens) [9]; 1.62 in [10]. Also, the z-score in [2] was -1.12 (inactive); in assay [3], -0.617 (inactive); in assay [4], -1.48 (inactive); in [5], -1.4 (inactive).
For `CO[C@H]1O[C@H](CO)[C@@H](OC(=O)Nc2ccc(C(F)(F)F)cc2)[C@H](OC(=O)Nc2ccc3c(c2)OCO3)[C@@H]1OC(=O)Nc1ccc2c(c1)OCO2`, the composite z-score in assay [1] is 0.246; in assay [6] it was 0.273; in assay [7], -0.157; with Torsin-1A (Homo sapiens) [8], 1.81; in the assay with Torsin-1A (Homo sapiens) [9], 1.23; in [10], 0.57. The z-score in assay [2] is -4.31 (inactive); in assay [3], 0.999 (inactive); in [4], 0.652 (inactive); in [5], -1.93 (inactive).
In the case of `NC(=O)NCC#Cc1ccc2c(c1)[C@]1(C(=O)N2)[C@H](c2ccccc2OCCO)N2[C@H](c3ccccc3)[C@H](c3ccccc3)OC(=O)[C@H]2[C@@H]1C(=O)Nc1nc2ccccc2s1`, the composite z-score in assay [1] was -0.0307; in [6] it was 0.441; in assay [7] it was 0.0314; with Torsin-1A (Homo sapiens) [8], -0.671; in the assay with Torsin-1A (Homo sapiens) [9] it was 0.0313; in assay [10], 0.812. The z-score in assay [2] was 0.0402 (inactive); in [3] it was -1.39 (inactive); in assay [4] it was -0.0784 (inactive); in [5], 0.335 (inactive).
As for `C=CCOC(=O)[C@H]1[C@@H]2C(=O)O[C@@H](c3ccccc3)[C@@H](c3ccccc3)N2[C@@H](c2ccc(OCCOC(=O)[C@H]3C[C@H]4C(=O)N[C@@H](CCCCNC(C)=O)C(=O)N4[C@H]3c3ccc(O)cc3)cc2)[C@]12C(=O)Nc1ccc(I)cc12`, the composite z-score worked out at 0.413 in assay [1]; 0.142 in assay [6]; 0.098 in [7]; 0.807 with Torsin-1A (Homo sapiens) [8]; 1.01 with Torsin-1A (Homo sapiens) [9]; 2.09 in assay [10]. The z-score in assay [2] is -1.48 (inactive); in assay [3], 0.399 (inactive); in assay [4], 5.04 (inactive); in [5], 6.74 (inactive).
On to `C=CCC(OC(C)=O)[C@@H]1[C@@H](N(Cc2ccc(-c3ccccc3)cc2)C(=O)c2cccc3ccccc23)c2cc(OCCCO)ccc2N1C(=O)c1ccc(-c2ccccc2)cc1` (stereo not given in full), for which the composite z-score in assay [1] is 0.0826; in assay [6], 0.232; in [7], 0.0979; in the assay with Torsin-1A (Homo sapiens) [8] it was -0.0396; with Torsin-1A (Homo sapiens) [9], 0.499; in assay [10], 0.362. In addition, the z-score in assay [2] was -1.6 (inactive); in assay [3], -0.915 (inactive); in assay [4], 0.6 (inactive); in assay [5], -0.531 (inactive).
As for `CC(C)[Si](C#Cc1ccc(Oc2ccccc2)cc1)(O[Si](C#Cc1ccc(Oc2ccccc2)cc1)(C(C)C)C(C)C)C(C)C`, the composite z-score was 0.253 in assay [1]; -0.286 in assay [6]; 0.0403 in [7]; 0.567 with Torsin-1A (Homo sapiens) [8]; 0.514 in the assay with Torsin-1A (Homo sapiens) [9]; 1.05 in assay [10]. The z-score was 0.479 (inactive) in assay [2], -0.614 (inactive) in assay [3], 0.6 (inactive) in assay [4] and -0.378 (inactive) in assay [5].
In the case of `O=C(OCc1ccccc1)C1=CCC2c3[nH]c4ccccc4c3C(=O)C1N2S(=O)(=O)c1ccccc1[N+](=O)[O-]` (stereo not given), the composite z-score in assay [1] stood at 0.794; in assay [6] it was 0.745; in [7] it was 0.11; with Torsin-1A (Homo sapiens) [8], 0.498; in the assay with Torsin-1A (Homo sapiens) [9], 0.497; in [10] it was 0.488. Also, the z-score was -1.26 (inactive) in [2], -0.00859 (inactive) in [3], -0.0137 (inactive) in [4] and -0.451 (inactive) in assay [5].
In the case of `C=C(CC1([C@@H](NP(=O)(c2ccccc2)c2ccccc2)[C@H]2C[C@@H]2CCCC)CC1)c1ccccc1`, the composite z-score is 0.542 in assay [1]; 1.39 in assay [6]; 0.374 in assay [7]; 0.443 with Torsin-1A (Homo sapiens) [8]; 0.738 in the assay with Torsin-1A (Homo sapiens) [9]; -0.509 in assay [10]. The z-score in [2] is -3.74 (inactive); in [3], 0.955 (inactive); in assay [4], 0.4 (inactive); in [5], 0.151 (inactive).
`OCCCC1=CC(c2cccs2)N(Cc2cc3c(cc2Br)OCO3)CC1` (stereo not given): the composite z-score is -0.094 in assay [1]; -0.0072 in assay [6]; -0.024 in assay [7]; 0.155 with Torsin-1A (Homo sapiens) [8]; 0.396 with Torsin-1A (Homo sapiens) [9]; 1.4 in assay [10]. Besides, the z-score is -1.18 (inactive) in assay [2], -0.137 (inactive) in [3], 0.0563 (inactive) in [4] and -0.056 (inactive) in assay [5].
In the case of `CC(C)OC(=O)C=C1C[C@@H](c2ccccn2)O[C@@H](c2ccccn2)O1`, the composite z-score in assay [1] was 0.144; in assay [6] it was 0.546; in assay [7] it was -0.0001; with Torsin-1A (Homo sapiens) [8] it was 0.0581; in the assay with Torsin-1A (Homo sapiens) [9] it was 0.0457; in [10], 1.7. Besides, the z-score was -0.891 (inactive) in [2], 0.589 (inactive) in [3], -0.0137 (inactive) in [4] and -0.322 (inactive) in assay [5].
With `COC(=O)[C@@]1(Cc2ccc(OC)cc2)[C@H]2c3cc(C(=O)N(C)C)n(Cc4ccc(S(C)(=O)=O)cc4)c3C[C@H]2CN1C(=O)c1ccccc1`, the composite z-score in assay [1] was -0.0427; in assay [6], 1.24; in assay [7], 0.431; in the assay with Torsin-1A (Homo sapiens) [8] it was 2.24; with Torsin-1A (Homo sapiens) [9], 1.29; in [10] it was -0.599. Moreover, the z-score in assay [2] was -2.9 (inactive); in assay [3], -1.05 (inactive); in assay [4], -1.14 (inactive); in assay [5], -1.33 (inactive).
